Test system: Drosophila S2 cl14 SmoIP sensor cells
Assay: normalized SmoIP GFP fluorescence (untreated unstimulated = 0%, untreated Hh-stimulated = 100%); higher = more Smo activation sensor fluorescence
Conditions: compound concentration: 2 uM, 24 h
[1] = stimulation: Hh conditioned medium (+Hh)
[2] = stimulation: mock conditioned medium (-Hh)
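Note: flow cytometry read-out as median GFP intensity of gated cells, compounds added 30 min before Hh-conditioned or mock medium, mock-treated cells serving as unstimulated baseline.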

Row | Compound | normalized SmoIP GFP fluorescence [1] | normalized SmoIP GFP fluorescence [2]
1 | CC(=O)c1c(C)c2cnc(Nc3ccc(N4CCNCC4)cn3)nc2n(C2CCCC2)c1=O | 150% | 3.72%
2 | Cc1cc(Nc2ccc(NC(=O)c3ccc(Nc4ccnc5ccccc45)cc3)cc2)nc(N)n1 | 108% | -3.5%
3 | CCc1cc2c(cc1N1CCC(N3CCOCC3)CC1)C(C)(C)c1[nH]c3cc(C#N)ccc3c1C2=O | 148% | 8.36%
4 | Cc1cc(Cn2cnc3c2CC(C(=O)O)N(C(=O)C(c2ccccc2)c2ccccc2)C3)ccc1N(C)C (stereo not drawn) | 109% | -4.13%
5 | Nc1ccc(-c2ccc3ncc4ccc(=O)n(-c5cccc(C(F)(F)F)c5)c4c3c2)cn1 [torin-2] | 59.5% | -9.64%
6 | COc1cc2ncnc(Nc3cccc(Cl)c3)c2cc1OC [ag-1478-tyrphostin-ag-1478] | 157% | -12.9%
7 | CN1[C@@H]2CC[C@H]1C[C@@H](OC(c1ccccc1)c1ccccc1)C2 [benztropine-mesylate] | 113% | -0.662%
8 | CNCc1ccc(C)c(NC(=O)c2ccc(Nc3nc(-c4ccccc4)c4ccccc4n3)cc2)c1 | 124% | 11.6%
9 | CC/C(=C(\c1ccccc1)c1ccc(OCCN(C)C)cc1)c1ccccc1 [Tamoxifen-Citrate(Nolvadex)] | 112% | -6.61%
